Experimental data reported in PubChem BioAssay AID1508600 (Functional Genomics Laboratory (NCATS/FGL), 2020).
Among all 53,000 sequences or so, about 3,700 (7%) were called active. Many of the other results were omitted from the sample, so actives are more common in it than they were. Values without a mark were called inactive.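 The calls were made as follows: active = gene knockdowns whose robust z-score for IL-1 alpha signal is at least 2 or at most -2, so actives lie on both sides; inactive = the rest.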

Test: Components of the Cytosolic LPS Sensing Pathway: Gene Identification via Genome-wide siRNA Screen;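 also: robust z of the log signal after scaling to non-targeting control siRNA wells of the plate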
Conditions: RAW264.7 macrophages, IL-1a HTRF, actives lie on both sides, screened at 100 nM (by protocol), cells primed 5 h with Pam3CSK4 first
Summary of the method: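 Mouse macrophage line RAW264.7 is transfected with siRNA (100 nM final), grown 48h, primed with TLR ligand Pam3CSK4 5 h and given intracellular LipidA 24 h. IL-1a in supernatant is read by HTRF and viability by luminescence.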

Row | Sequence | z-score
1 | GGAGAAGAACGAGAAACGUTT against Nyap2 | 0.904
2 | GGACAAUGUGGACUUUGAUTT against Edem2 | -2.33 (active)
3 | GGAAGAAGCACAAUUUGAATT against Selenof | -0.946
4 | CCAAGCCUCCAAUGGUCAGTT against Stat6 | -0.623
5 | GGAGGUCCAUGUCCUGCUUTT against Mesp2 | 0.336
6 | CCCUCCGAAAAUUUUUCUGTT against Defb14 | -0.363
7 | GGGACAAAGAAAAUCUACUTT against Ehf | 0.637
8 | GGGCUCUUGUGUUAAGGCATT against Krt27 | -0.119
9 | GGGAUACUUUUUAUUCAGGTT against Nmu | -0.0461
10 | GGCUAAGAAACUGAAGAGATT against Ccm2l | -1.59
11 | CCAAUAACUUCGCUUAUAUTT against Ms4a2 | -0.389
12 | CGGCAACCGGCACUAUAAATT against Pnoc | 0.231
13 | GACGAUUCUCUGUUGGUGUTT against Hcrt | 0.577
14 | GGGAGAAUGUUUUUCUUACTT against Vsig8 | -0.956
15 | GGAGUUAAUUGCCCGCAACTT against Rab19 | 0.588
16 | GUUACACAGGAGUGUGUAATT against Rnase2a | 0.573
17 | GGUCAUCUCCAAACCCUCCTT against Rbpj | 1.51
18 | GGGUUUUCUUGUGUGAAAATT against Pomp | -2.93 (active)
19 | CCCAGCACUUUUUCGCUCUTT against Olfr458 | 0.959
20 | GGGAUUCCACGGAUACUGUTT against Rnase13 | -0.858
21 | GCGCAGAACCCAGAUGAAGTT against Necap2 | 0.836
22 | GGGUUAAGCGCAAGUGUAATT against Degs2 | 0.331
23 | GGUUGAGUGUUUGAAGUCATT against Slc38a11 | -1.9

Row | Sequence | z-score
24 | CGUUCUAUGGAAACUGGAGTT against Acot1 | 2.42 (active)
25 | GGCUAUUUUGGCUUGUAAATT against Jam2 | -0.504
26 | GGAGACUUCAGUGCCUCUUTT against Slc16a11 | 2.45 (active)
27 | CCCACUAAAAUCCUAUCUCTT against Ggta1 | -2.57 (active)
28 | GGACACUUUACAGUGAUUGTT against Skint4 | 1.1
29 | GGUUGCGUGUGGUUACUAUTT against Herc4 | 0.161
30 | GGACUUAAAAGAGGAGAUCTT against 4933434E20Rik | 3.73 (active)
31 | GGUACGAGUGAUCGUACUUTT against 5330438I03Rik | 0.54
32 | GGCACGAUACUUAUUUGAATT against Nudt13 | -1.43
33 | GGAGAAGGAACUGUGUGAGTT against Nfkbil1 | -2.26 (active)
34 | GGUUCUACAUGUGAAACAATT against Zfp143 | -2.15 (active)
35 | GGGAAGUGGAAACAGUUCUTT against Icam2 | 0.461
36 | GGACCUGGAGAAAUUGAAGTT against Nlrp6 | 1.82
37 | GCCCUGUUUACACCUCUGATT against Sec23a | -1.38
38 | GGAAUACAAACUGCUGUACTT against Urgcp | 0.138
39 | UCUCCUACCUAUGCACAUATT against Panx2 | -0.925
40 | CCCUCAAUGGCCUCAAACUTT against Elavl3 | -1.29
41 | GGUCCUGAAGAAGAUUGCATT against Hmox1 | -0.72
42 | GGCAUCUUCGAAAAAUGAUTT against Reck | -0.552
43 | CCAGCAAUGUACCAGUUCATT against Micos13 | -2.02 (active)
44 | GGCAAAGUUUGGGAUUACATT against Ntng1 | 1.17
45 | GGAUCUUUACUGCUUUGUGTT against Picalm | 2.42 (active)
46 | GCAGGGAUCUGGAUUUAAUTT against Arf5 | 3.37 (active)

Row | Sequence | z-score
47 | GCUGUUAAGUAAUGACAGATT against Chst7 | 1.54
48 | CCUUAGUAUGUAUGUGGUATT against Map10 | -2.65 (active)
49 | CCACAGAAUAAGACAAUAUTT against Fbxo34 | -3.03 (active)
50 | GGAGACUUAUUGAGCAAGUTT against Usp44 | 4.42 (active)
51 | GGGAUUUUAUCAUACAAACTT against Ppil4 | 0.774
52 | GCAGGUCUAAAACUCUCAUTT against Sfmbt1 | 2.38 (active)
53 | GCUAACACAACGAGAGAAGTT against Ushbp1 | -2.39 (active)
54 | AUGGUAUACUAUUAUGCUGTT against Mup20 | 1.62
55 | GGAACAAAGAGUUUAAGGATT against Olfr1415 | 0.379
56 | GUCUCUUUGCCCUGUGCUATT against Vmn1r239-ps | 0.0206
57 | CCUGAAACAUUCAGUGUCUTT against Apool | 0.293
58 | GGUGCUGAUGAAGUUCAUGTT against Ap1b1 | 1.47
59 | GGUUUUUCGAGUUUUUUCUTT against Msx1 | 1.06
60 | UCUCCUUCAUUCCAUGUAUTT against Olfr441 | -2.18 (active)
61 | GGCUUGAGACUUAAAACGGTT against Lztfl1 | 0.583
62 | GCAGAAAGCAACACGCCCUTT against Pramel20 | 0.631
63 | CCAGAAUGUAAAACAACCGTT against Zfp365 | 0.588
64 | GCUGAUAAAUCUGAACUACTT against Dhrs7 | 1.15
65 | GGCACUACUAAGAACCUUATT against Tmem69 | 0.728
66 | GCUAUGACUCCAACAUGCGTT against Jaml | 0.0115
67 | GGGACAUCAGAUUAUUCAUTT against Zfp87 | 1.43
68 | GGUGGAACAACUGUUUCAATT against Dyrk3 | 0.541
69 | CGGGUAUCAUCGAUUAUGGTT against Tnfaip6 | -0.356
